A number with no mark means an inactive call. Results filed as inconclusive are left out. The source made the active and inactive calls. Unless noted, the call rests on the fitted dose curve; in most records, active means well fitted curve in either direction with a large enough effect (not every such curve was filed as active); inconclusive means small, poorly fitted or top-dose-only effect, or another doubt; inactive means flat fitted curve, though single readings scatter.
Experiments:
[1] = biological target: Lysosomal acid glucosylceramidase (Homo sapiens) (UniProt P04062); test: Glucocerebrosidase-p2 (AID 348; in the data active means potency below about 10 µM; further: potency means the concentration at half of the fitted maximal effect); conditions: purified GBA, blue fluorogenic substrate, 40 min
Method in brief: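 Normal human glucocerebrosidase (0.2 nM) with blue fluorogenic substrate (80 uM final) in citrate/phosphate pH 5.9 with 10mM sodium taurocholate, 0.01% tween-20; 40 min RT, NaOH/glycine stop; fluorescence Ex 365/Em 440; AC50 from a titration from 0.6 nM upwards.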

[2] = AP1 Signaling Pathway (AID 357); conditions: ME-180 AP-1-bla reporter, EGF-induced, beta-lactamase ratio, 5 h; at 7.69 µM (top of the series) unless noted; further: on the % scale 0 is the no-effect control and ±100 the full control effect
Method in brief: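 AP-1-bla ME-180 cells with beta-lactamase reporter under AP-1 response element, stimulated with EC50 EGF; compounds titrated, 5 hours at 37 degrees Celsius. CCF4 read at 460/530 nm ratio; positive and negative modulators judged by AC50.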

[3] = biological target: Cytochrome P450 1A2 (Homo sapiens) (UniProt P05177); test: p450-cyp1a2 (AID 410; calls by dose curve; further: potency means the concentration at half of the fitted maximal effect;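 on activity change, negative = inhibition: -100% = full effect of reference inhibitor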); conditions: recombinant CYP1A2, luciferin-ME demethylation, luminescence; series mostly up to 11.4 µM
Method in brief: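 Read-out is luminescence from luciferin produced by CYP1A2 demethylation of Luciferin-ME (100uM, at Km). Detection reagent stopped the 60 min NADPH-dependent reaction; signals were normalized to 57 uM furafylline.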

[4] = Stat Signaling Pathway (AID 446); conditions: ME-180 SIE beta-lactamase reporter, IL-6 stimulated, 5 h; at 7.69 µM (top of the series) unless noted;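 further: ME-180 cervical cancer cells given 40 pM IL-6 alongside compound; SIE-controlled beta-lactamase reporter measured as 460/530 nm FRET emission ratio; on the % scale 0 is the no-effect control and ±100 the full control effect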
Method in brief: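 Normalization used AC90 stimulation (300 pM IL-6) and AC90 inhibition (125 nM pan-JAK inhibitor at 40 pM IL-6). The underlying signal is SIE-driven beta-lactamase in ME-180 cells after 5 h IL-6 exposure with compound.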

[5] = biological target: Glucocorticoid receptor (Homo sapiens) (UniProt P04150); test: GR-GFP Redistribution (AID 450;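 active means compounds whose dose series gives a full or clear partial fitted curve of increased nuclear translocation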; further: potency means the concentration at half of the fitted maximal effect); conditions: U2OS GR-GFP nuclear translocation, laser cytometry, 2 h
[6] = biological target: Glucocorticoid receptor (Homo sapiens) (UniProt P04150); test: GR-EFC Redistribution (AID 451; calls by dose curve; further: potency means the concentration at half of the fitted maximal effect); conditions: CHO-K1 GR-EFC translocation, beta-gal luminescence, 2 h
Method in brief: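 CHO-K1 cells stably expressing nuclear-localized β-gal enzyme acceptor and GR fused C-terminally to the enzyme donor fragment; ligand-driven nuclear translocation restores β-gal by complementation. Compounds titrated up to 46 uM final, 2 h at 37 °C; luminescence read.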

[7] = biological target: Mitogen-activated protein kinase 10 (Mus musculus) (UniProt Q61831); test: JNK3 AlphaScreen Assay (AID 530); conditions: JNK3 lysate, c-Jun phosphorylation; series mostly up to 11.4 µM;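 further: kinase came from lysate of stimulated human HepG2 cells; signal reports phosphorylation of biotinylated GST-cJun 1-79 at Ser73 with 10 µM ATP; on the % scale 0 is the no-effect control and ±100 the full control effect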
Method in brief: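 Biotinylated GST-cJun(1-79) served as substrate for JNK3 in HepG2 lysates stimulated with IL-1beta and TNF-alpha. ATP was 10 uM final, pH 7.6. Ser73 phosphorylation was quantified by AlphaScreen (680 nm excitation).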

[8] = biological target: 3',5'-cyclic-AMP phosphodiesterase 4B (Homo sapiens) (UniProt Q07343); test: qHTS Assay for Inhibitors of PDE-IV (AID 607; active means well fitted activation curve with a large enough effect in the main read-out, with a control signal flat, not every such curve was filed as active; further: % of control where 0% means no effect); conditions: HEK293 ACTOne CNG channel cells, membrane potential fluorescence; series mostly up to 22.9 µM
Method in brief: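 HEK293 ACTOne cells with CNG channel (1000/well), endogenous PDE4; membrane potential dye, compounds up to 22.9 uM final. Fluorescence Ex 535/Em 590; RO 20-1724 (100 uM final) as reference.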

[9] = biological target: Cytochrome P450 3A4 (Homo sapiens) (UniProt P08684); test: qHTS Assay for Inhibitors and Substrates of Cytochrome P450 3A4 (AID 884; active means well fitted curve in the direction sought with a large enough effect; an effect the other way counts as inactive or inconclusive; further: nearly all actives have a fitted effect of over 50% in size; further: potency means the concentration at half of the fitted maximal effect); conditions: recombinant CYP3A4, Luciferin-PPXE luminescence; series mostly up to 57.1 µM
Method in brief: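 Luminescent readout of luciferin produced by CYP3A4 (20 nM) dealkylation of Luciferin-PPXE, 25 uM (its KM). NADPH-driven reaction ran 60 min at RT after 10 min compound preincubation; data scaled to 57 uM ketoconazole as 100% inhibition.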

[10] = biological target: Cytochrome P450 3A4 (Homo sapiens) (UniProt P08684); test: qHTS Assay for Activators of Cytochrome P450 3A4 (AID 885; active means well fitted curve in the direction sought with a large enough effect; an effect the other way counts as inactive or inconclusive; further: nearly all actives have a fitted effect of over 65% in size); conditions: recombinant CYP3A4, Luciferin-PPXE luminescence, 60 min; series mostly up to 11.4 µM
Method in brief: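 Human CYP3A4 dealkylates Luciferin-PPXE to luciferin, which luciferase detection converts to light. Substrate was at its KM (25uM), buffer 200mM KPO4, reaction 60 min at RT.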

[11] = biological target: Cytochrome P450 2C9 (Homo sapiens) (UniProt P11712); test: qHTS Assay for Inhibitors and Substrates of Cytochrome P450 2C9 (AID 883; active means well fitted curve in the direction sought with a large enough effect; an effect the other way counts as inactive or inconclusive; further: nearly all actives have a fitted effect of over 60% in size; further: potency means the concentration at half of the fitted maximal effect); conditions: recombinant CYP2C9, luciferin-H luminescence, 60 min; series mostly up to 11.4 µM
Method in brief: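 A luminogenic readout tracked human CYP2C9 (10nM) converting deoxyluciferin (100uM, at KM) in 25mM KPO4 during 60 min at 37C with regenerated NADPH. Values normalized to 57uM sulphaphenazole as complete inhibition.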

[12] = biological target: Cytochrome P450 2D6 (Homo sapiens) (UniProt P10635); test: qHTS Assay for Inhibitors and Substrates of Cytochrome P450 2D6 (AID 891; active means well fitted curve in the direction sought with a large enough effect; an effect the other way counts as inactive or inconclusive; further: nearly all actives have a fitted effect of over 60% in size; further: potency means the concentration at half of the fitted maximal effect); conditions: recombinant CYP2D6, luciferin-ME EGE luminescence; series mostly up to 11.4 µM
Method in brief: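 Luminescent read-out of luciferin formed by 5 nM human CYP2D6 demethylating 30 uM Luciferin-ME EGE (Km level) over 60 min at room temperature after NADPH regeneration addition. Data normalized to full inhibition by 1.43 uM quinidine.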

[13] = biological target: Cytochrome P450 2C19 (Homo sapiens) (UniProt P33261); test: qHTS Assay for Inhibitors and Substrates of Cytochrome P450 2C19 (AID 899; active means well fitted curve in the direction sought with a large enough effect; an effect the other way counts as inactive or inconclusive; further: nearly all actives have a fitted effect of over 60% in size; further: potency means the concentration at half of the fitted maximal effect; on activity, negative = inhibition: on the % scale 0 is the no-effect control and ±100 the full control effect); conditions: recombinant CYP2C19, luciferin-H EGE luminescence; series mostly up to 11.4 µM
Method in brief: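 NADPH-dependent conversion of Luciferin-H EGE (10uM, at KM) by 5nM enzyme in 50mM KPO4, 60 min at 37C following 10 min compound preincubation. Stopped with luciferin detection buffer; luminescence read after 20 min.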

[14] = qHTS Assay for Identification of Small Molecule Agonists for Hypoxia Response Element Signaling Pathway (AID 914; active means well fitted activation curve with a large enough effect in the signal ratio, with a control signal flat, not every such curve was filed as active; the % refers to the signal ratio; further: % of control where 0% means no effect); conditions: ME-180 (cervical carcinoma) HRE-bla reporter, beta-lactamase ratio, CoCl2, 17 h; activation: stronger effect = higher value
Method in brief: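 qHTS titration; ME-180 HRE-bla cells; EC50 CoCl2 co-treatment, 17 h at 37 degrees Celsius; CCF4 dye, ex 405nm, em 460nm and 530nm; %Activity from ratio; AC50.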

Cytochrome P450 2C19 (Homo sapiens), sequence (P33261 whole entry, looked up): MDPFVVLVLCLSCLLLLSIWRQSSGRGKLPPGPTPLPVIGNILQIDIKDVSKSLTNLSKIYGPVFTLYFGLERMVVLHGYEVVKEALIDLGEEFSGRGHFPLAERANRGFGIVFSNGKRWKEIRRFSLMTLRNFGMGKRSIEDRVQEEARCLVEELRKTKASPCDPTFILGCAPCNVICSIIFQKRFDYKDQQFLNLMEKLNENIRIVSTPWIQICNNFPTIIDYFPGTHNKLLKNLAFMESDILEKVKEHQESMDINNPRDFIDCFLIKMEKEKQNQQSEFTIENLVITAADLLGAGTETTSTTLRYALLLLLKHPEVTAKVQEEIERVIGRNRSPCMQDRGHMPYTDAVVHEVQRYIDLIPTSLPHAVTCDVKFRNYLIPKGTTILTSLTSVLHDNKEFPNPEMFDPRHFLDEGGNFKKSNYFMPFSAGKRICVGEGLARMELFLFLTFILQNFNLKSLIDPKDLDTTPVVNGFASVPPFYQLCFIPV
Cytochrome P450 3A4 (Homo sapiens), sequence (P08684 whole entry, looked up): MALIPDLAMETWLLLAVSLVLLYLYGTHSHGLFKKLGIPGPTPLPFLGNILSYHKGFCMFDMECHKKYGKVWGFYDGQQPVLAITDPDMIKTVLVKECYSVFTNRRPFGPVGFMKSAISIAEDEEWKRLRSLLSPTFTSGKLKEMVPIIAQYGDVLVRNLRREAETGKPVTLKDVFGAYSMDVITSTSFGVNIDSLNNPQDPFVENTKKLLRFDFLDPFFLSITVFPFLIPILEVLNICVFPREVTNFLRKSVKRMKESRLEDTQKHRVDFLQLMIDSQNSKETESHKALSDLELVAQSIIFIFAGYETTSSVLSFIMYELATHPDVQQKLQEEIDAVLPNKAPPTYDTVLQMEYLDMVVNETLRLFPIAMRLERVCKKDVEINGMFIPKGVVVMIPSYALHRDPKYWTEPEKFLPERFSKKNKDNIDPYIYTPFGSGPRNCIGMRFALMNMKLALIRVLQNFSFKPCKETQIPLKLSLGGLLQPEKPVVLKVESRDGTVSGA
Lysosomal acid glucosylceramidase (Homo sapiens), sequence (P04062 whole entry, looked up): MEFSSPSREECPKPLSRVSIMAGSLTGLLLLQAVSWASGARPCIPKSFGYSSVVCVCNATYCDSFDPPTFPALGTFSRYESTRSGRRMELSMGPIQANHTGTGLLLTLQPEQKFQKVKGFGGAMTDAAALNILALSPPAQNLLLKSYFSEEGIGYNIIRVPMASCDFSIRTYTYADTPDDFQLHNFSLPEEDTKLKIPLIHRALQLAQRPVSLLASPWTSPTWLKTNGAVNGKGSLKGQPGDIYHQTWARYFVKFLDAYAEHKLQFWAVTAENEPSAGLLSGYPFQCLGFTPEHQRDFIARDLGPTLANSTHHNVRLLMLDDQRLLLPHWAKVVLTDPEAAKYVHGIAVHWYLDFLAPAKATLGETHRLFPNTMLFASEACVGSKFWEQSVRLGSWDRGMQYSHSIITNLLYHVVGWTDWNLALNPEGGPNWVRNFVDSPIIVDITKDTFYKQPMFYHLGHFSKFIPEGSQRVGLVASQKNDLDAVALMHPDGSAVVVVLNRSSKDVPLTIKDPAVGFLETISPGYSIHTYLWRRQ
Cytochrome P450 2C9 (Homo sapiens), sequence (P11712 whole entry, looked up): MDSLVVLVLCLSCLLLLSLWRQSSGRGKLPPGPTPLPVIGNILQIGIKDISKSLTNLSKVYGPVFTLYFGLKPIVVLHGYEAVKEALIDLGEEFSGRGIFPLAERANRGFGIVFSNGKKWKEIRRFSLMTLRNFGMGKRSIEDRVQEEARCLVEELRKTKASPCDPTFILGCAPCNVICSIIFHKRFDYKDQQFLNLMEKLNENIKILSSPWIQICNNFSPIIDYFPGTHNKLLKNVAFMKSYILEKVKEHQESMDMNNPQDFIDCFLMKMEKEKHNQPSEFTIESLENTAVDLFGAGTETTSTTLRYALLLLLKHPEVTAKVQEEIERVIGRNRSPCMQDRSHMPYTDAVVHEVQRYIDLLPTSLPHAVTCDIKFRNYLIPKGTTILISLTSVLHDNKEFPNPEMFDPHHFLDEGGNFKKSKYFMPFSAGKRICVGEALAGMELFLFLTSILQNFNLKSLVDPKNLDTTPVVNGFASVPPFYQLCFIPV
Cytochrome P450 1A2 (Homo sapiens), sequence (P05177 whole entry, looked up): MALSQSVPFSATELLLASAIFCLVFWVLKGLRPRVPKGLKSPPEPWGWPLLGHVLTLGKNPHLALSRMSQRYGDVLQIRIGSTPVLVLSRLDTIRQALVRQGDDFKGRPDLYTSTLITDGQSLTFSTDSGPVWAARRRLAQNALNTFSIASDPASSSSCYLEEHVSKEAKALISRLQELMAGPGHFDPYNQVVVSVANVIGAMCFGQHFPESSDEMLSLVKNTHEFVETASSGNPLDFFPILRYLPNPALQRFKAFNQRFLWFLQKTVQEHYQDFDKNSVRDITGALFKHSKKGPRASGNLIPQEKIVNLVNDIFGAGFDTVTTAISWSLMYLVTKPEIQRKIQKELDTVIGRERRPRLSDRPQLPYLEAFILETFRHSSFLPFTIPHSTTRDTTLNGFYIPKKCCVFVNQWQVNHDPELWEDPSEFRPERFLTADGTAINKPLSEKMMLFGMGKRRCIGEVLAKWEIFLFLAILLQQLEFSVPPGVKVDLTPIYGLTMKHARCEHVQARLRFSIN
Glucocorticoid receptor (Homo sapiens), sequence (P04150 whole entry, looked up, the tested form may be a part): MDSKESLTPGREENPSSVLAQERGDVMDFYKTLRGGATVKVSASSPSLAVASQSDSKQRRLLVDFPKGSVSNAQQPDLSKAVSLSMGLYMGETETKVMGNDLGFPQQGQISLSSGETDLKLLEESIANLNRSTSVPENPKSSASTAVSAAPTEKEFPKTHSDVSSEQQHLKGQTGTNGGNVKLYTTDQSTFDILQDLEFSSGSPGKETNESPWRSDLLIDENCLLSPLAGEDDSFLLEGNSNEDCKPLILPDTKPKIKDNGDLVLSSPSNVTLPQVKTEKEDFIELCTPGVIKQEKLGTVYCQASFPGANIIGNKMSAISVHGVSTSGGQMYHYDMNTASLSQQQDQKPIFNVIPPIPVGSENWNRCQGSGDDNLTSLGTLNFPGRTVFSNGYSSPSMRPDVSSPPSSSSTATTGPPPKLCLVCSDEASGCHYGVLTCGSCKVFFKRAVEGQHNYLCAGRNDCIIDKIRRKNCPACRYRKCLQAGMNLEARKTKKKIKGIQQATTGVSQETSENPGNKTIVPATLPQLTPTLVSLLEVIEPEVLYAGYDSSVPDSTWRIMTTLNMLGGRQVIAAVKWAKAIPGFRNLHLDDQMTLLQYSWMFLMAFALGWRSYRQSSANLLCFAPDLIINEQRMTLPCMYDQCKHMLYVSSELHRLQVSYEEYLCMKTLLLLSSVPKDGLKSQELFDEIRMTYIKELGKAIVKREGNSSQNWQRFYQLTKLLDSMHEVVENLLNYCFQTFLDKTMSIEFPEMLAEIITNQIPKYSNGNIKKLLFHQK
Cytochrome P450 2D6 (Homo sapiens), sequence (P10635 whole entry, looked up): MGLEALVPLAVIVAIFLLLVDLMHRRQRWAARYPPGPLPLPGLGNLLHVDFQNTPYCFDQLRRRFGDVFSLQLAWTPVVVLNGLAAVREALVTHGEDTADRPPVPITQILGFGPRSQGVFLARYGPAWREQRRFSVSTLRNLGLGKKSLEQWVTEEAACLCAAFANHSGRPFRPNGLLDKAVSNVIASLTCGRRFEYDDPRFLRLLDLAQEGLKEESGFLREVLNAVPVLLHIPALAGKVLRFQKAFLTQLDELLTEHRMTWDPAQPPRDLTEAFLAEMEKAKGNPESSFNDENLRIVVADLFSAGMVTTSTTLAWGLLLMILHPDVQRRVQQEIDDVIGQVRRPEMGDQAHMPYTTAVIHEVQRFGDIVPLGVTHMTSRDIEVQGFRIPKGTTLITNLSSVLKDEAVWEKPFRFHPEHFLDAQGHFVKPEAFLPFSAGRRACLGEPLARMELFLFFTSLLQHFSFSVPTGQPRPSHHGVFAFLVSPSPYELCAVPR
3',5'-cyclic-AMP phosphodiesterase 4B (Homo sapiens), sequence (Q07343 whole entry, looked up): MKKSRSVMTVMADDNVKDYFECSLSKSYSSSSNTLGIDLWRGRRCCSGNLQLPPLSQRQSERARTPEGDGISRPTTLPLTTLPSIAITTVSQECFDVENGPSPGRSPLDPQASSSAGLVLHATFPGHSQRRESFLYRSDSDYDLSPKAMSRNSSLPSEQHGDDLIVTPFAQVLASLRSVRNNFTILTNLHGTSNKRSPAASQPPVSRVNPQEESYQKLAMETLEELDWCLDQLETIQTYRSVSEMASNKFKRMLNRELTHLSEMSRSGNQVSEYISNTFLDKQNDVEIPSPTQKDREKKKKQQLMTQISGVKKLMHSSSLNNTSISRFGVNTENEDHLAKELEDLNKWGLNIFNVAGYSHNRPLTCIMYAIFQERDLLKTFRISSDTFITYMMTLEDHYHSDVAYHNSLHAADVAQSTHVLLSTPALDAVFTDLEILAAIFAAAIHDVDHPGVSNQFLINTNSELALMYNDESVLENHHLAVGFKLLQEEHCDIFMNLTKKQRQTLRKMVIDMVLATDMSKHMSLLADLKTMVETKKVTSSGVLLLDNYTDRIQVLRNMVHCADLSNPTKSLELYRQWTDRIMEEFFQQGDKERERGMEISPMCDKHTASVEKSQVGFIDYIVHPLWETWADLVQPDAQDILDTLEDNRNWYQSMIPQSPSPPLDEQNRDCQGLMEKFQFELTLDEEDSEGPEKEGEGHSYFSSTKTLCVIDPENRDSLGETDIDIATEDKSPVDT

SMILES | Potency [1] [µM] | activity change, negative = inhibition [2] | Potency [3] | activity, negative = inhibition [4] | Potency [5] [µM] | Potency [6] [µM] | Potency [7] | Potency [8] | Potency [9] | Potency [10] | Potency [11] | Potency [12] | Potency [13] | activity change, negative = inhibition [3] | activation [14] [%] | activity change, negative = inhibition [9]
CC(C)c1ccc(/C(C(=O)O)=C(\O)C(=O)O)cc1 | > 11.4 | -1.43% | inactive | -0.351% | > 46 | > 9.22 | inactive | inactive |  |  |  |  |  |  |  | 
COc1ccc(C[C@@H]2C(=O)N[C@H](C)C(=O)N(C)[C@@H]3Cc4ccc(cc4)Oc4cc(ccc4O)C[C@H](C(=O)N[C@@H](C)C(=O)N[C@H](C)C(=O)N2C)N(C)C3=O)cc1 | > 11.4 | -121% (active) | inactive | -104% (active) | > 46 | > 9.22 | inactive | inactive | 3.98 µM (active) | inactive |  |  |  |  |  | 
c1ccc(SC(Sc2ccccc2)c2ccc3c(c2)OCO3)cc1 | > 11.4 | -9.51% | 0.501 µM (active) | -12% | > 46 | > 9.22 | inactive | inactive | 2.51 µM (active) | inactive | 3.16 µM (active) | 3.16 µM (active) | 0.0316 µM (active) |  |  | 
Cc1ccc2ccccc2c1CSc1nc(N)nc2c1ncn2CC(C)C | > 11.4 | -11.7% |  | -19.8% | > 46 | > 9.22 | inactive | inactive |  |  |  | 3.98 µM (active) |  | -20.8% [at 2.29 µM] |  | 
Cc1c2cccc(Sc3ccccc3)c2c2c3c(cccc13)[S+](c1ccccc1)C2 (stereo unspecified) | > 11.4 | -7.04% |  | 2.31% | > 46 | > 9.22 | inactive | inactive |  | inactive | 2.51 µM (active) |  | 0.0631 µM (active) | -17.3% [at 2.29 µM] | -19.6 | 
CN(C)S(=O)(=O)c1ccc(Nc2ccc(O)c3c2C(=O)c2c([N+](=O)[O-])ccc(O)c2C3=O)cc1 | > 11.4 | -13.4% | 0.126 µM (active) | 23.6% | > 46 | > 9.22 |  | inactive |  | inactive |  |  |  |  |  | 
Cc1[nH]n(-c2ccc(S(=O)(=O)O)cc2)c(=O)c1N=Nc1ccccc1 | > 11.4 | -16.3% | inactive | -16.2% | > 46 | > 9.22 | inactive | inactive |  |  |  |  | inactive |  | 27.8 | 
CC(=O)O[C@H]1CC[C@@]2(C)C(=CC[C@@H]3[C@H]4CC[C@@H]([C@H](C)C(=O)O)[C@]4(C)CC[C@H]32)C1 | > 11.4 | -2.09% | 3.16 µM (active) | 9.87% | > 46 | > 9.22 | inactive | inactive |  |  |  |  |  |  | 1.23 | 
Clc1ccc2c(NC3CCC(N4CCCCC4)CC3)ccnc2c1 (stereo unspecified) | > 11.4 | -12.3% |  | 3.71% | > 46 | > 9.22 |  | inactive |  |  |  |  | inactive | -15.7% [at 2.29 µM] |  | 
Cc1cc2ccccc2c[n+]1CC(O)C[n+]1cc2ccccc2cc1C | > 11.4 | -5.85% | inactive | 4.97% | > 46 | > 9.22 | inactive | inactive |  |  |  | 0.0251 µM (active) |  |  |  | 
O=C(c1cc(C(F)(F)F)cc(C(F)(F)F)c1)N1CCC[C@@]2(CCN(Cc3ccccc3)C2)C1 | > 11.4 | 2.92% | 25.1 µM (active) | 7.65% |  | > 46 | inactive | inactive | 5.01 µM (active) |  |  |  |  |  |  | 
N#Cc1ccc(CN2CC3(CCN(C(=O)c4cc(C(F)(F)F)cc(C(F)(F)F)c4)CC3)C2)cc1 | > 11.4 | -21.3% | inactive | 7.48% |  | > 46 | inactive | inactive |  |  |  |  |  |  |  | 
c1ccc(CNCCN2CCNCC2)nc1 | > 11.4 | 4.86% | inactive |  | > 46 | > 9.22 | inactive | inactive |  |  | inactive | inactive | inactive |  |  | -5.12% [at 11.4 µM]
CCN(Cc1cc(Cl)cc(C)c1O)Cc1c(O)ccc2ccccc12 | > 11.4 | -8.15% | 1 µM (active) | 1.25% | > 46 | > 9.22 | inactive | inactive |  |  |  | 1.26 µM (active) | 1.26 µM (active) |  |  | 
N/N=C1/c2ccccc2N[C@H]1OC(=O)Nc1ccccc1 | > 11.4 | -4.61% | 0.501 µM (active) | -9.98% | > 46 | > 9.22 | inactive | inactive |  |  |  | 3.16 µM (active) |  |  |  | 

— PubChem BioAssay (NCATS)
